# Reference: publication PMC7862700, “An all-to-all approach to the identification of sequence-specific readers for epigenetic DNA modifications on cytosine”
# Key:
# Assay in all cases: DAPPL (digital affinity profiling via proximity ligation, sequencing); 10 mM Tris-HCl pH 7.5, 50 mM NaCl, 1 mM DTT, 4% glycerol, room temperature, 30 min; GST-TFs on glutathione beads, 16-mer random dsDNA library, 0.1% formaldehyde crosslink after washing; high values mean tight binding
# FLI1 = target: T1, FLI1 (Homo sapiens, UniProt Q01543 1-452); conditions: protein: recombinant; tags: N-terminal GST; dsDNA, one strand shown
# T1 sequence: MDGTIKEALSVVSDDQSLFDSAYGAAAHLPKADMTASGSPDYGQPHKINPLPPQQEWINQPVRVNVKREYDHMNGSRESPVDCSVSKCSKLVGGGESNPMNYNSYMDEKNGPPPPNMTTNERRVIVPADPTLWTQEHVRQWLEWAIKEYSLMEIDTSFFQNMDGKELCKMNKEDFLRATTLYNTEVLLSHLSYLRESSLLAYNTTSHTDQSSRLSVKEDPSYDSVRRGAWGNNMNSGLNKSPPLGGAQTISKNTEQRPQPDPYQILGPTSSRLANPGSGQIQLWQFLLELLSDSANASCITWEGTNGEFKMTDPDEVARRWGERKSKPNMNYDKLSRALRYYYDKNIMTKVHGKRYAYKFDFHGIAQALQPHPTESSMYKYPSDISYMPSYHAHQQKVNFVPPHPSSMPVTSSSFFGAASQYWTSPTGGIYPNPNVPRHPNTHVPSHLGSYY
# Summary of the method: (§1)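 GST fusions of human transcription factors were expressed in yeast and captured with glutathione beads. Once given DNA barcodes and pooled alongside a tag-only sample, they were incubated for 30 min at room temperature with 200 nmole of a random double-stranded 16-mer DNA library in Tris/NaCl/DTT/glycerol buffer, then washed, crosslinked (0.1% formaldehyde), proximity-ligated, PCR-amplified and sequenced on an Illumina NextSeq500. The binding signal of each hexamer is its read frequency for a factor divided by its frequency for the tag-only sample.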
# ELK1 = target: T2, ELK1 (Homo sapiens, UniProt P19419 1-428); conditions: protein: recombinant; tags: N-terminal GST; dsDNA, one strand shown
# T2 sequence: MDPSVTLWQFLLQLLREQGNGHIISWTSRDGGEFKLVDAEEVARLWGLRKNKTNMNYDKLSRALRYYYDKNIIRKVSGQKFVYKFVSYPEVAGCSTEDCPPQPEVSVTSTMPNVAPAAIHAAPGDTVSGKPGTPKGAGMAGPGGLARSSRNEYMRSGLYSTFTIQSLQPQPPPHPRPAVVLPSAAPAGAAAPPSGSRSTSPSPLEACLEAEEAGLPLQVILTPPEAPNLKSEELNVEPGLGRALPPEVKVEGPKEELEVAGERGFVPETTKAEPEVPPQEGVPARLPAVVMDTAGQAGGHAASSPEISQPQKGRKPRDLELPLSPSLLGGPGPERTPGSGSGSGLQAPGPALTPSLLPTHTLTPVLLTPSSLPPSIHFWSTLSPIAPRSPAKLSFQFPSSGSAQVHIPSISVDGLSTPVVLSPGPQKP
# Summary of the method: as §1
# GABPA = target: T3, GABPA (Homo sapiens, UniProt Q06546 1-454); conditions: protein: recombinant; tags: N-terminal GST; dsDNA, one strand shown
# T3 sequence: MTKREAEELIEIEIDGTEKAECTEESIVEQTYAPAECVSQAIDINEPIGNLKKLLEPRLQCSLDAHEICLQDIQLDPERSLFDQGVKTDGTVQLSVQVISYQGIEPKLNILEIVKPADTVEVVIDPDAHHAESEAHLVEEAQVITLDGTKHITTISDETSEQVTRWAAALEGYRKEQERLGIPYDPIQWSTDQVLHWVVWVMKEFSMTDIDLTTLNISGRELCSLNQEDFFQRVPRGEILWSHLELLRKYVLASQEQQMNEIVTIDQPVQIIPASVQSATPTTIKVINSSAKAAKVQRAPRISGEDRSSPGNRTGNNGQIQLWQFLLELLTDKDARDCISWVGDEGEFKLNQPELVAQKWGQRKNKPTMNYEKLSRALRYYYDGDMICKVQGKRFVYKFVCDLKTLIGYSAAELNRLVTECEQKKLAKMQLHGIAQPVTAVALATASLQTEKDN
# Summary of the method: as §1
# ERG = target: T4, ERG (Homo sapiens, UniProt P11308 1-479); conditions: protein: recombinant; tags: N-terminal GST; dsDNA, one strand shown
# T4 sequence: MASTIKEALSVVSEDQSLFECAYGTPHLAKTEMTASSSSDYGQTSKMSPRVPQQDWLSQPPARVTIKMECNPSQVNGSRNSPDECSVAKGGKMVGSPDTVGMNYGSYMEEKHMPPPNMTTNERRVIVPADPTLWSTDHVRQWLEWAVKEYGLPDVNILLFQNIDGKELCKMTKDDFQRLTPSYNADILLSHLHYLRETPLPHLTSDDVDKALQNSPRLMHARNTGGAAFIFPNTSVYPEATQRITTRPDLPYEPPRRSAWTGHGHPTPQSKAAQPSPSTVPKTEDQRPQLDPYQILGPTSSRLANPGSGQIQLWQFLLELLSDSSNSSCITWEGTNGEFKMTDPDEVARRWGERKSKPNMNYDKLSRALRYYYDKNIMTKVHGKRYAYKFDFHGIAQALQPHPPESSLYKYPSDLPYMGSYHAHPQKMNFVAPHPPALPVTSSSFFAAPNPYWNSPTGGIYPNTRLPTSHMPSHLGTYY
# Summary of the method: as §1
# ELF1 = ELF1 (Homo sapiens, UniProt P32519 1-619); conditions: protein: recombinant; tags: N-terminal GST; dsDNA, one strand shown
# ELF1, sequence (P32519 whole entry): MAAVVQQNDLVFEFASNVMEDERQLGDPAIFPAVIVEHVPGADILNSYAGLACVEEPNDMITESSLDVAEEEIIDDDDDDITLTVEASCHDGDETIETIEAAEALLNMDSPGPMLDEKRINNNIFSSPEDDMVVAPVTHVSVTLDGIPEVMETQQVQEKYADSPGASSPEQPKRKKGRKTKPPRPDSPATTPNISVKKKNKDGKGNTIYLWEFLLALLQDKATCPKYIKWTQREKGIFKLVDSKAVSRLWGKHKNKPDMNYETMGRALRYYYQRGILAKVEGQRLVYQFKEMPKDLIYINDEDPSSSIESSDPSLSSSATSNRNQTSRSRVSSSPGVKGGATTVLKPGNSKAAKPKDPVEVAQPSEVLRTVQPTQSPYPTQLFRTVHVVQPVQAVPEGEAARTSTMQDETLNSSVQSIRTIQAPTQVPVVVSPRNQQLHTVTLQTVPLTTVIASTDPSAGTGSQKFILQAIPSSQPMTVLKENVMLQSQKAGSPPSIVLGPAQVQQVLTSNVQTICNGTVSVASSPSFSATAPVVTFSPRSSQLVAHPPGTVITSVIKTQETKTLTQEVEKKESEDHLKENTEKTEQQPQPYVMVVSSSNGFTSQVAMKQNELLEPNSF
# Summary of the method: as §1
# EHF = target: T5, EHF (Homo sapiens, UniProt Q9NZC4 1-300); conditions: protein: recombinant; tags: N-terminal GST; dsDNA, one strand shown
# T5 sequence: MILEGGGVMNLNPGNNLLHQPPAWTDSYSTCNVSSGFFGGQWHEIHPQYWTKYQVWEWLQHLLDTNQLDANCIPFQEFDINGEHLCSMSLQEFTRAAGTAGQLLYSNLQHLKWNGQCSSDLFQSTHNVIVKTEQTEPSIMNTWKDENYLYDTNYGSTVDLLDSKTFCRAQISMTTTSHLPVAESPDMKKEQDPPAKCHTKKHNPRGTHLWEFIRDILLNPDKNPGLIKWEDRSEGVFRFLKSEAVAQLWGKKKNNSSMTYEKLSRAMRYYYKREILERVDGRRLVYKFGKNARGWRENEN
# Summary of the method: as §1
# SPI1 = SPI1 (Homo sapiens, UniProt P17947 1-270); conditions: protein: recombinant; tags: N-terminal GST; dsDNA, one strand shown
# Summary of the method: as §1
# SPIB = SPIB (Homo sapiens, UniProt Q01892 1-262); conditions: protein: recombinant; tags: N-terminal GST; dsDNA, one strand shown
# SPIB, sequence (Q01892 whole entry): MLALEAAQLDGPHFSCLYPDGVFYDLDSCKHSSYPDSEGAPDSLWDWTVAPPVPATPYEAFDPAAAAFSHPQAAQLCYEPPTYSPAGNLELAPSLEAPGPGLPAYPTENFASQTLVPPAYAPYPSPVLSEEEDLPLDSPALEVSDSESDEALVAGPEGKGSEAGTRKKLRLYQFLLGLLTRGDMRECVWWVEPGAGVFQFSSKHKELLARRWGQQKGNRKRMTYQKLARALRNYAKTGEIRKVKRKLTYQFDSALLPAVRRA
# Summary of the method: as §1
# ELK3 = target: T6, ELK3 (Homo sapiens, UniProt P41970 1-407); conditions: protein: recombinant; tags: N-terminal GST; dsDNA, one strand shown
# T6 sequence: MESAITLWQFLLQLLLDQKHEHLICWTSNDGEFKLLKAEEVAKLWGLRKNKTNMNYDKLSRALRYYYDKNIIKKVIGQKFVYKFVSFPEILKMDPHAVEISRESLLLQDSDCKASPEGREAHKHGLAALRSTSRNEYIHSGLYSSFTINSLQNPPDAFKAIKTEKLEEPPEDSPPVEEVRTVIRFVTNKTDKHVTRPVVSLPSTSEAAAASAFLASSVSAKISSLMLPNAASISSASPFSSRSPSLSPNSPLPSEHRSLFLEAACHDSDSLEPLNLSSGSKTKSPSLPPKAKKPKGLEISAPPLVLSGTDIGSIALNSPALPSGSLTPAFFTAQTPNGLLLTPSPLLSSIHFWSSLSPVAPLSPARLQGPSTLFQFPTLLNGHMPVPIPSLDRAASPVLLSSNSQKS
# Summary of the method: as §1
# FEV = target: T7, FEV (Homo sapiens, UniProt Q99581 1-238); conditions: protein: recombinant; tags: N-terminal GST; dsDNA, one strand shown
# T7 sequence: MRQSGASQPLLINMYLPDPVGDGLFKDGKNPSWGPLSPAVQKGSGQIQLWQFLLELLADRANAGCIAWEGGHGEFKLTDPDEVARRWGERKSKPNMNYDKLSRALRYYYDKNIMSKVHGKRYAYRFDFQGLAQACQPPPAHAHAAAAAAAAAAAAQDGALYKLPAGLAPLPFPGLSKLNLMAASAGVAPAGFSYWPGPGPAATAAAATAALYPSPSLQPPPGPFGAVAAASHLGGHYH
# Summary of the method: as §1
# ETV5 = ETV5 (Homo sapiens, UniProt P41161 1-510); conditions: protein: recombinant; tags: N-terminal GST; dsDNA, one strand shown
# ETV5, sequence (P41161 whole entry): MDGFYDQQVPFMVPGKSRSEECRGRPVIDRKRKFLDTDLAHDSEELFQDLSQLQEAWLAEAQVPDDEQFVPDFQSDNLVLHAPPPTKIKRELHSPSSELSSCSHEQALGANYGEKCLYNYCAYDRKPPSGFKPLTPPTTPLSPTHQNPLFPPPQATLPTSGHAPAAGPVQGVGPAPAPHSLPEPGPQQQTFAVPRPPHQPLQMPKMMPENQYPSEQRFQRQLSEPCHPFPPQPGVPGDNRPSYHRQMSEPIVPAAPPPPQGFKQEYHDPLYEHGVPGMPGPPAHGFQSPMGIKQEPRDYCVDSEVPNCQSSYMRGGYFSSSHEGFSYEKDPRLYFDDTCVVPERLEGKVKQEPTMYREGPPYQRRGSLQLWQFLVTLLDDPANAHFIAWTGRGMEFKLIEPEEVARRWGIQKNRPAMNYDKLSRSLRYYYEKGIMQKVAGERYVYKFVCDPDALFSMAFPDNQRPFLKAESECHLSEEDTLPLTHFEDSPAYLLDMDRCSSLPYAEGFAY
# Summary of the method: as §1
# HSF1 = HSF1 (Homo sapiens, UniProt Q00613 1-529); conditions: protein: recombinant; tags: N-terminal GST; chain copies: 3; dsDNA, one strand shown
# HSF1, sequence (Q00613 whole entry): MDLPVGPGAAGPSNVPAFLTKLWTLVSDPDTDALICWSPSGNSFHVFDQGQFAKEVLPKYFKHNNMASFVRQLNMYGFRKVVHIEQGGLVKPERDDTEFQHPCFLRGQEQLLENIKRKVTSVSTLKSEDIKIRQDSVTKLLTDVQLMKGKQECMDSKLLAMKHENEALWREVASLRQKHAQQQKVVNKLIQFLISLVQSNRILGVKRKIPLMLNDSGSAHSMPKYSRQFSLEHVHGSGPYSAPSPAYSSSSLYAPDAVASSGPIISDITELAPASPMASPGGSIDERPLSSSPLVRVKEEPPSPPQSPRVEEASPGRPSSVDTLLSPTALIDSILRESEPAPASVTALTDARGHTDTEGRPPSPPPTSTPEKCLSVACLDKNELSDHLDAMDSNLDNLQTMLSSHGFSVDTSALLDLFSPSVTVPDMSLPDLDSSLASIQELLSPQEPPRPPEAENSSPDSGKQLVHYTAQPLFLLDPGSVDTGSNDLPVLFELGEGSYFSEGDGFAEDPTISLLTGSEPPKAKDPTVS
# Summary of the method: as §1
# SPIC = target: T8, SPIC (Homo sapiens, UniProt Q8N5J4 1-248); conditions: protein: recombinant; tags: N-terminal GST; dsDNA, one strand shown
# T8 sequence: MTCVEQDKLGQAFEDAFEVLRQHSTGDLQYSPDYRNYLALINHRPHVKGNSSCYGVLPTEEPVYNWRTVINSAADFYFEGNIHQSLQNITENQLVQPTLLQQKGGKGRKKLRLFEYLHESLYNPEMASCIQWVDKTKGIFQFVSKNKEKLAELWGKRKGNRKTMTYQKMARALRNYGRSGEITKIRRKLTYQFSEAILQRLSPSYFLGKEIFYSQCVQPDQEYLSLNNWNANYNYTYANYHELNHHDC
# Summary of the method: as §1
# ELF4 = ELF4 (Homo sapiens, UniProt Q99607 1-663); conditions: protein: recombinant; tags: N-terminal GST; dsDNA, one strand shown
# ELF4, sequence (Q99607 whole entry): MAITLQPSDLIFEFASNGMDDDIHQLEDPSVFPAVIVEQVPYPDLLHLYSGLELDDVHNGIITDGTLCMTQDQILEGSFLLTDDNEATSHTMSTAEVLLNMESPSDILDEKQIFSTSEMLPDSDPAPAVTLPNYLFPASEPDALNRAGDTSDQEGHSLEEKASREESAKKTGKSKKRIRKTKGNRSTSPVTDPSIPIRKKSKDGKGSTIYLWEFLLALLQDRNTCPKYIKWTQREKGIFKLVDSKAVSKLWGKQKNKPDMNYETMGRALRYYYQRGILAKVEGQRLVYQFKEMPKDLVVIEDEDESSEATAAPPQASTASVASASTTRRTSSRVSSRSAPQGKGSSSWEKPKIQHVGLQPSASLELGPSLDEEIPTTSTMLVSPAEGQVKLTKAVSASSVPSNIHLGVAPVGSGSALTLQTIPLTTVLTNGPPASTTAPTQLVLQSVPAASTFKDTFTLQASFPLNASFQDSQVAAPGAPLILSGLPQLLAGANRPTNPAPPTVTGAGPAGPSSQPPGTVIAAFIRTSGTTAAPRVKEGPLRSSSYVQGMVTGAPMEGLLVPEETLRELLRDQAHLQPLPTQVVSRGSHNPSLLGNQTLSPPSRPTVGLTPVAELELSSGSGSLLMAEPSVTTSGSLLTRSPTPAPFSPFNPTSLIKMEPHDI
# Summary of the method: as §1
# ELK4 = target: T9, ELK4 (Homo sapiens, UniProt P28324-2 1-405); conditions: protein: recombinant; tags: N-terminal GST; dsDNA, one strand shown
# T9 sequence: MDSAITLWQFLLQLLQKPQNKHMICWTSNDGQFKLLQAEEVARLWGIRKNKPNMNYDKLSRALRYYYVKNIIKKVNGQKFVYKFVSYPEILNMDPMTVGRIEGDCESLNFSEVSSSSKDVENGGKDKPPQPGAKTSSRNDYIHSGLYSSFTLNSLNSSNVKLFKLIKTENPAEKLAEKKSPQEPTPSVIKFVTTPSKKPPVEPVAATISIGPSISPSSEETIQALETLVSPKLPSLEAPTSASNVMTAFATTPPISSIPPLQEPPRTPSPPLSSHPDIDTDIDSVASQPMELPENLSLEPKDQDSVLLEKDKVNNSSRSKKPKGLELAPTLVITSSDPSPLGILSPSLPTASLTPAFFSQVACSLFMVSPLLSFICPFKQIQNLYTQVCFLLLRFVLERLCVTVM
# Summary of the method: as §1
# ETV2 = target: T10, ETV2 (Homo sapiens, UniProt O00321 1-342); conditions: protein: recombinant; tags: N-terminal GST; dsDNA, one strand shown
# T10 sequence: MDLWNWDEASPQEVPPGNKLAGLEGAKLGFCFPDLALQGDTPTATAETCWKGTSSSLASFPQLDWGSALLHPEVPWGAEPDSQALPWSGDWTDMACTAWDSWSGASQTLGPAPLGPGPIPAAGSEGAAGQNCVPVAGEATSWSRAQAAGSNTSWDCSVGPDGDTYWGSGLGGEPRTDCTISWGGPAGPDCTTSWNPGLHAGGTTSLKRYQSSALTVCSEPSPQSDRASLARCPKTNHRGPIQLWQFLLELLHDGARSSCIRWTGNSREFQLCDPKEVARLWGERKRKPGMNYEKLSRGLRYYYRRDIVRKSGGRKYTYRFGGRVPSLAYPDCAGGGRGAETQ
# Summary of the method: as §1
# ELF3 = target: T11, ELF3 (Homo sapiens, UniProt P78545 1-371); conditions: protein: recombinant; tags: N-terminal GST; dsDNA, one strand shown
# T11 sequence: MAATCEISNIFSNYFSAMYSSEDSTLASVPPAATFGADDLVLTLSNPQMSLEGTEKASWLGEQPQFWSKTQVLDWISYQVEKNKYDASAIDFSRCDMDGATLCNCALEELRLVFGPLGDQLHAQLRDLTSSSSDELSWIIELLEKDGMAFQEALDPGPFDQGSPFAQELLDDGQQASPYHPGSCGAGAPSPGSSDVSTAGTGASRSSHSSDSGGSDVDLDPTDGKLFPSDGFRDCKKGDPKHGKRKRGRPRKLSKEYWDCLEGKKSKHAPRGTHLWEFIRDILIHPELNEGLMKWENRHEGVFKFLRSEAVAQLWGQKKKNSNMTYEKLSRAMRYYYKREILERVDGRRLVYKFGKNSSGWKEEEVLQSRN
# Summary of the method: as §1
# ETV1 = ETV1 (Homo sapiens, UniProt P50549 1-477); conditions: protein: recombinant; tags: N-terminal GST; dsDNA, one strand shown
# ETV1, sequence (P50549 whole entry): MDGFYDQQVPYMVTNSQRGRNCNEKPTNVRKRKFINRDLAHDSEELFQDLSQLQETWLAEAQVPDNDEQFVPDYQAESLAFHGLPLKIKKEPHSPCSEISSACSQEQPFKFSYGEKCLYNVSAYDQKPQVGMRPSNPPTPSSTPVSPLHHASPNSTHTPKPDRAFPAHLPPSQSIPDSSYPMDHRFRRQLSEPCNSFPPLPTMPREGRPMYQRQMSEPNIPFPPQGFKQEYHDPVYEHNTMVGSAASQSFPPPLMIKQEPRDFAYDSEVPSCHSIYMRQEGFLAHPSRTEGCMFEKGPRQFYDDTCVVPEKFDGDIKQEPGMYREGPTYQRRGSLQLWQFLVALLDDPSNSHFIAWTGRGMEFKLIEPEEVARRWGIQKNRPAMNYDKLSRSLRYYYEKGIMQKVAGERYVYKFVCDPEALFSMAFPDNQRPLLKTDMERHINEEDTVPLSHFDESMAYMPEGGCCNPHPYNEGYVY
# Summary of the method: as §1
sequence,measurement,setting,value
TGAAAC,binding signal,FLI1,"1.31 fold enrichment (6-mer frequency, TF over GST control)"
same,binding signal,ELK1,"1.29 fold enrichment (6-mer frequency, TF over GST control)"
same,binding signal,GABPA,"1.25 fold enrichment (6-mer frequency, TF over GST control)"
same,binding signal,ERG,"1.16 fold enrichment (6-mer frequency, TF over GST control)"
same,binding signal,ELF1,"1.4 fold enrichment (6-mer frequency, TF over GST control)"
same,binding signal,EHF,"1.28 fold enrichment (6-mer frequency, TF over GST control)"
same,binding signal,SPI1,"1.28 fold enrichment (6-mer frequency, TF over GST control)"
same,binding signal,SPIB,"1.18 fold enrichment (6-mer frequency, TF over GST control)"
same,binding signal,ELK3,"1.33 fold enrichment (6-mer frequency, TF over GST control)"
same,binding signal,FEV,"1.31 fold enrichment (6-mer frequency, TF over GST control)"
same,binding signal,ETV5,"1.33 fold enrichment (6-mer frequency, TF over GST control)"
same,binding signal,HSF1,"1.13 fold enrichment (6-mer frequency, TF over GST control)"
same,binding signal,SPIC,"1.27 fold enrichment (6-mer frequency, TF over GST control)"
same,binding signal,ELF4,"1.27 fold enrichment (6-mer frequency, TF over GST control)"
same,binding signal,ELK4,"1.18 fold enrichment (6-mer frequency, TF over GST control)"
same,binding signal,ETV2,"1.4 fold enrichment (6-mer frequency, TF over GST control)"
same,binding signal,ELF3,"1.42 fold enrichment (6-mer frequency, TF over GST control)"
same,binding signal,ETV1,"1.27 fold enrichment (6-mer frequency, TF over GST control)"
